From ChEMBL document CHEMBL4296182, “CO-ADD screening of NIH NCI Diversity Set V”
For part of these data: Results with a measured potency or affinity are listed apart.

Legend:
Staphylococcus aureus = assay: Antibacterial activity against Staphylococcus aureus MRSA ATCC 43300 (CO-ADD:GP_020); MIC in CAMBH media using NBS plates, by Resazurin F(560/590); type: functional; details: Concentration 20 uM, ASSAY_TEST Inhibition of Bacterial Growth, detection method Resazurin, Fluorescence (ex560/em590), MEDIA CAMHB, plate type 384well, CORNING #3640, time 18 hr
Acinetobacter baumannii = assay: Antibacterial activity against Acinetobacter baumannii ATCC 19606 (CO-ADD:GN_034); MIC in CAMBH media using NBS plates, by Resazurin F(560/590); type: functional; details: Concentration 20 uM, ASSAY_TEST Inhibition of Bacterial Growth, detection method Resazurin, Fluorescence (ex560/em590), MEDIA CAMHB, plate type 384well, CORNING #3640, time 18 hr
Escherichia coli = assay: Antibacterial activity against Escherichia coli ATCC 25922 (CO-ADD:GN_001); MIC in CAMBH media using NBS plates, by Resazurin F(560/590); type: functional; details: Concentration 20 uM, ASSAY_TEST Inhibition of Bacterial Growth, detection method Resazurin, Fluorescence (ex560/em590), MEDIA CAMHB, plate type 384well, CORNING #3640, time 18 hr
Klebsiella pneumoniae = details: Concentration 20 uM; ASSAY_TEST Inhibition of Bacterial Growth; detection method Absorption (OD600); MEDIA CAMHB; plate type 384well; NBS; CORNING #3640; time 18 hr
Candida albicans = details: 20 µM
Cryptococcus neoformans = details: Concentration 20 uM; ASSAY_TEST Inhibition of Fungal Growth; detection method Resazurin; Absorption (OD600-OD570); plate type 384well; NBS; CORNING #3640

SMILES	Inhibition (Staphylococcus aureus)	Inhibition (Acinetobacter baumannii)	Inhibition (Escherichia coli)	Inhibition (Klebsiella pneumoniae)	Inhibition (Candida albicans)	Inhibition (Cryptococcus neoformans)
CCOC(=O)C(=Cc1ccc(Br)cc1)C(=O)OCC	4.77%	8.54%	-5.6%	28.34%	19%	-1.07%
CCC(C)Oc1nc2c(c(=O)n(C)c(=O)n2C)n1C (stereo unspecified)	-1.77%	-5.34%	12.06%	2.01%	1.02%	-11.56%
CCCCOc1ccc(Nc2cc(Cl)ccc2C(=O)O)cn1	11.44%	0.16%	4.02%	9.69%	10.4%	-7.88%
Nc1ccc(C(=O)Nc2cccc(N)c2)cc1	4.61%	-10.29%	5.56%	4.23%	0.06%	-9.54%
CC1CCCC(CC(=O)O)(CC(=O)O)C1 (stereo unspecified)	-13.43%	0.95%	-5.78%	6.3%	2.72%	-2.12%
Cn1c(=O)c2c(nc(N3CCOCC3)n2C)n(C)c1=O	9.23%	6.55%	2.94%	9.52%	2.91%	-9.23%
CCOC(=O)C1(C#N)C(=O)CS/C1=N/c1ccccc1Cl (stereo unspecified)	19.69%	6.45%	0.68%	8.87%	1.9%	-13.01%
CN(C)Cc1cc(C(F)(F)F)ccc1C(O)(c1ccccc1)c1ccccc1	9.65%	13.38%	9.52%	10.99%	-1.43%	-9.44%
O=C(NCc1ccco1)Nc1ccc([N+](=O)[O-])cc1	14.72%	3.43%	4.45%	18.95%	5.76%	-12.12%
Cc1nc2ccc(N)nc2nc1C	15.94%	-14.31%	16.52%	12.13%	-1.28%	-2.36%
Cl.Nc1ncnc2c(C3OC(CO)C(O)C3O)c[nH]c12 (stereo unspecified)	3.2%	11.32%	-11.86%	9.96%	2.09%	-0.14%
N#C/C(=C\c1cccnc1)c1ccc(Br)cc1	-11.66%	-1.77%	-11.06%	8.56%	35.8%	-4.26%
Cc1cc(N2CCOCC2)nc(N2CCOCC2)n1	0.14%	-0.73%	6.71%	4.64%	1.08%	-7.95%
Cc1ccc(S(=O)(=O)N(C)C)cc1[N+](=O)[O-]	-7.75%	-5.08%	-0.42%	1.49%	0.81%	-3.84%
CC(=O)NCC(O)c1ccc([N+](=O)[O-])cc1 (stereo unspecified)	9.36%	-9%	7.49%	22.16%	1.24%	2.12%
CC(C)(C)C1=NN=C2c3ccccc3C(=O)C21 (stereo unspecified)	-4.27%	3.03%	-6.26%	1.25%	5.03%	-9.6%
Cc1cc2c(c(C#N)c1C)NC=NC2C (stereo unspecified)	11.79%	-0.59%	15.46%	8.12%	-2.89%	-13.76%
COc1ccc(/C(C#N)=C/c2cccnc2)cc1	17.02%	-13.68%	11.08%	6.19%	11.3%	-16.52%
O=C(O)c1nn(-c2ccccc2-c2nnc(O)nc2O)c(=O)[nH]c1=O	28.61%	10.46%	9.27%	22.91%	1.7%	4.78%
Clc1c(Cl)c(Cl)c2[nH]nnc2c1Cl	-10.41%	-8.91%	8.31%	1.32%	18.5%	-10.27%
Sc1nc2ccccc2n2cccc12	2.5%	-10.79%	2.01%	3.32%	17.9%	-1.74%
CC(=O)OC1C=CCC2C(=O)c3cccc(O)c3C(O)C12 (stereo unspecified)	-1.42%	-10.27%	6.95%	7.69%	6.66%	-16.38%
COc1cc2c(cc1OC)[N+]([O-])=C(c1ccccc1)C2=O	11.49%	-5.23%	9.41%	-2.97%	13.8%	-4.84%
c1ccc(CSc2nnc3c4ccccc4c4ccccc4c3n2)cc1	-1.68%	11.2%	0.12%	1.09%	5.6%	-12.52%
Cc1n[nH]c2nc(N)nn2c1=O	-4.36%	-0.91%	10.78%	-2.02%	-3.85%	-10.19%
CCCc1nc(NC(=O)c2ccccc2)nc(NC(=O)c2ccccc2)n1	-10.01%	-7.86%	8.74%	10.41%	3.97%	-9.1%

SMILES	Inhibition (Staphylococcus aureus)	Inhibition (Acinetobacter baumannii)	Inhibition (Escherichia coli)	Inhibition (Klebsiella pneumoniae)	Inhibition (Candida albicans)	Inhibition (Cryptococcus neoformans)
Cc1ccn(C)c(=N)c1	5.26%	-6.78%	8.42%	11.41%	2.59%	-0.88%
c1ccc2c(c1)[nH]c1c3ccccc3sc21	12.39%	-1.18%	0.28%	11.83%	5.08%	-2.59%
Nc1ncnc2c1ncn2C1C=C(CO)C(O)C1O (stereo unspecified)	4.94%	-16.45%	9.33%	9.87%	1.07%	-6.12%
COc1cc(C(=O)C(=O)c2ccc(O)c(OC)c2)ccc1O	-3.81%	-13.36%	16.47%	8.6%	1.86%	-17.88%
CCCNC(=O)c1ccc(Cl)cc1Cl	12.41%	-15.87%	4.4%	8.05%	0.63%	-4.71%
C=CCC(CC)C(=O)NC(=O)N1CCCc2ccccc21 (stereo unspecified)	-2.1%	11.89%	-1.31%	11.1%	4.92%	-1.85%
Nc1nc(SCc2ccccc2)sc1C(=O)N1CCCCC1	18.6%	4.73%	3.88%	21.18%	8.19%	-7.01%
Clc1nc(Oc2ccccc2)nc(-c2cn(-c3ccccc3)c3ccccc23)n1	2.81%	4.85%	6.07%	3.03%	-0.88%	-13%
O=C(c1ccccc1)C1C(c2ccccc2)C1[N+](=O)[O-] (stereo unspecified)	0.24%	5.31%	-7.09%	8.34%	7.18%	-2.68%
NC(=O)c1nnsc1-c1ccc(-c2snnc2C(N)=O)cc1	15.72%	9.25%	9.34%	2.92%	-1.56%	-13.62%
Cc1ccncc1C(N)=O	0.11%	-6.4%	17.18%	14.09%	1.98%	-4.15%
Cc1c([N+](=O)[O-])oc2c1C(=O)NCCC2	15.45%	5.11%	5.84%	9.17%	2.94%	-11.37%
C=C(C)C(=O)Nc1ccc(NC(C)C)cc1	12%	5.36%	6.32%	8.48%	4.24%	-6.96%
O=c1nc(Nc2cccc(Cl)c2)oc2cc(Cl)oc(=O)c12	6.93%	3.28%	2.7%	6.71%	20.4%	-13.47%
CCCSc1nc2c(c(=O)n(C)c(=O)n2C)n1C	3.15%	-8.65%	0.8%	7.42%	2.63%	-7.02%
CSc1nc(O)nnc1Sc1ccccc1	-5.45%	-15.47%	6.74%	7.57%	13.4%	-16.19%
CC12CCC(C1)C(C)(C)C2OC(=O)c1ccccc1C(=O)O (stereo unspecified)	7.81%	-7.81%	-3.09%	22.55%	4.22%	-18.67%
O=C1OC(Cc2ccccc2)C(c2ccccc2)C1=O (stereo unspecified)	9.75%	11.9%	6.23%	14.26%	6.87%	-15.19%
CCC(C)N=C(S)Nc1ccccc1 (stereo unspecified)	-4.21%	6.89%	4.84%	5.07%	5.4%	-3.02%
COc1ccc(/C(C#N)=C/c2ccccn2)cc1	30.75%	-12.49%	21.69%	10.64%	7.54%	8.53%
COc1cc2c(cc1OC)C(C1(O)CCCCC1)NCC2 (stereo unspecified)	18.67%	-1.81%	15.36%	-0.68%	-2.01%	-12.78%
CCOC(=O)N1C/C(=C\c2ccccc2)C(=O)/C(=C/c2ccccc2)C1	10.93%	7.26%	0.16%	12.83%	6.37%	-7.05%
Cc1nc(SCC(=O)O)n[nH]1 [TIAZOTIC ACID]	14.48%	-8.95%	7.99%	14.92%	2.04%	-0.18%
CCCCNc1nc(N)ncc1[N+](=O)[O-]	5.28%	-8.97%	14%	10.57%	8.4%	-15.62%
O=c1cc(-c2ccccc2)[nH]c2cc(-c3ccco3)nn12	0.84%	-12.67%	11.9%	14.24%	-0.13%	-17.18%
